Measured values from PubChem BioAssay AID743446 (Broad Institute, 2014).
Measured potencies and affinities stand elsewhere. A number with no mark means an inactive call. The rule behind the calls is not given here.

Assay: viability loss in HEK293 cells – cell-based, plate reader, cherry-picked samples, cytotoxicity control, dose response (AID 743446)
Conditions: hits give low values; at 26 µM unless noted

SMILES	max activity
O=c1[nH]c(CSc2ccccn2)nc2c1oc1ccccc12	-17.8%
O=C(O)c1cccc(Nc2ccnc(Nc3cccc(C(=O)O)c3)n2)c1	-12.2% [at 0.05 µM]
COc1ccc(CC(=O)Nc2cccc(-c3nnc(-c4cccc(C)c4)o3)c2)cc1OC	-27%
CCCCc1ccc(NC(=O)c2cnccn2)cc1	-14.3% [at 3 µM]
CN(C)c1ccc(C2NC(=O)c3ccccc3N2)cc1 (stereo not drawn)	20.5% [at 0.1 µM]
O=C(c1cc(-c2ccc(Cl)cc2Cl)on1)N1CCOCC1	14.9% [at 0.05 µM]
COc1ccc(S(=O)(=O)Nc2ccc3c(c2)C(=O)N([C@@H](C)CO)C[C@@H](C)[C@H](CN(C)C(=O)Nc2cccc4ccccc24)OCCCC[C@H](C)O3)cc1	35.8% [at 12 µM]
CCCCCc1ccc(-c2ccc(C(=O)O)cc2)nc1	34.4% [at 0.8 µM]
c1ccc(-n2ncc3c(N4CCCCC4)ncnc32)cc1	-13.3% [at 3 µM]
Cc1cc(Cl)ccc1OCCCC(=O)Nc1cc(S(=O)(=O)N2CCOCC2)ccc1N1CCOCC1	-21.8% [at 0.1 µM]
Cc1ccccc1C(=O)Nc1ccc2c(c1)OCCO2	-9.3% [at 0.05 µM]
COc1cc(SC)ccc1C(=O)Nc1ccc(Cl)cn1	19.7% [at 3 µM]
CCn1c(C)cc(C(=O)CN2C(=O)c3ccccc3S2(=O)=O)c1C	-18.9% [at 6 µM]
N#C[C@@H]1[C@H](c2ccc(C#Cc3cccc(F)c3)cc2)[C@@H](CO)N1C(=O)C1CC1	10.4% [at 12 µM]
Cc1ccc(-c2nc(-c3ccncc3)no2)c(Cl)c1	10% [at 1.6 µM]
Cc1ccc(-c2nc(-c3ccncc3)no2)cc1C	-14.8%
Cc1ccc(NC(=O)c2ncn(CC(=O)N3CCN(c4ccccn4)CC3)n2)cc1C	-13.4% [at 0.195 µM]
CCc1nnc(NC(=O)CSc2nnc3ncccn23)s1	33.7%
NCC[C@H]1CC[C@H](NS(=O)(=O)Cc2ccccc2)[C@@H](CO)O1	24.3%
C=CCN1CCN(C(=O)CCCc2ccccc2)CC1	69.3% [at 12 µM]
Cc1ccc(-c2cnn3c(N4CCOCC4)cc(C)nc23)cc1	35.7% [at 0.38 µM]
Cc1ccc(C(=O)NCCc2cccs2)cc1	37.3% [at 3 µM]
Cc1ccc(C)c(S(=O)(=O)N(C(=O)c2ccncc2)c2ccc(OC(=O)c3ccncc3)cc2)c1	13.7%
Cc1ccc(Nc2nc(N)c3ccccc3n2)cc1C	-37.4%
O=C(O)c1cccc(N/N=C/c2cccs2)c1	58.2% [at 6 µM]

SMILES	max activity
O=C(Cc1ccncc1)NCC[C@H]1CC[C@H](NC(=O)C2CCCC2)[C@H](CO)O1	13.9% [at 0.1 µM]
O=C(COc1ccc2ccccc2c1)Nc1nccs1	38.6% [at 0.195 µM]
CCCNC(=O)N1[C@H](C#N)[C@H](c2ccc(C#Cc3ccc(F)cc3)cc2)[C@H]1CO	-37%
CC(C)Nc1ncnc2c1cnn2-c1ccc(Cl)cc1	60.9%
Clc1ccc(-n2ncc3c(N4CCCC4)ncnc32)cc1	13.4%
C[C@H](CO)N1C[C@H](C)[C@H](CN(C)C(=O)Cc2ccccc2)OCCCC[C@H](C)Oc2ccc(NC(=O)Nc3ccc(C(F)(F)F)cc3)cc2C1=O	12.5% [at 3 µM]
C[C@H](CO)N1C[C@H](C)[C@H](CN(C)C(=O)Nc2ccccc2)OCCCC[C@H](C)Oc2ccc(NC(=O)Nc3ccc4c(c3)OCO4)cc2C1=O	50.9% [at 0.195 µM]
COc1ccc(S(=O)(=O)Nc2ccc3c(c2)C(=O)N([C@H](C)CO)C[C@H](C)[C@H](CN(C)S(=O)(=O)c2ccc(F)cc2)OCCCC[C@@H](C)O3)cc1	-23.7% [at 12 µM]
O=S1(=O)CCOC[C@H](CC2CCCCC2)N1Cc1ccccc1F	-17.9% [at 0.1 µM]
CCCc1nc(SCC(=O)N2CCC(Cc3ccccc3)CC2)c2c(=O)n(C)c(=O)n(C)c2n1	11.8% [at 0.05 µM]
Cc1ccnc(N2C(=O)c3ccccc3C2Nc2ccc3c(c2)OCCO3)c1 (stereo not drawn)	25.2% [at 0.05 µM]
Cc1csc(NC(=O)c2ccc(OCC3CCCO3)cc2)n1 (stereo not drawn)	28.1% [at 3 µM]
CC1(c2ccccc2Cl)NC(=O)N(CC(=O)N2CCc3ccccc32)C1=O (stereo not drawn)	40.9%
CC(C)NC(=O)Nc1ccc2c(c1)C(=O)N([C@H](C)CO)C[C@@H](C)[C@H](CN(C)S(C)(=O)=O)OCCCC[C@H](C)O2	43.1%
COc1ccc(C(=O)Nc2nnc(-c3ccco3)s2)cc1	-21.3% [at 3 µM]
C[C@H]1CN([C@@H](C)CO)C(=O)c2cc(NC(=O)Nc3ccccc3)ccc2O[C@H]1CN(C)Cc1ccc(-c2ccccc2)cc1	25.6% [at 0.1 µM]
O=C(CC1CS(=O)(=O)CC1CC(=O)Nc1ccc2c(c1)OCCO2)Nc1ccc2c(c1)OCCO2 (stereo not drawn)	38.3% [at 0.8 µM]
Nc1nccc(-c2cc(-c3ccc(Cl)cc3Cl)no2)n1	47.2% [at 6 µM]
O=C(Nc1ccc(N2CCOCC2)cc1)c1cnccn1	-6.24% [at 3 µM]
C[C@H](CO)N1C[C@H](C)[C@H](CN(C)C(=O)CN2CCOCC2)Oc2ncc(C#CCN(C)C)cc2C1=O	18.5% [at 0.42 µM]
COc1ccccc1CN(C)C[C@@H]1OCc2cnnn2CCCC(=O)N([C@H](C)CO)C[C@H]1C	11% [at 0.38 µM]
Cc1ccc(-c2cc(C(=O)N(C)Cc3cnn(C)c3C)c3cc(Br)ccc3n2)cc1	-9.48%
Cc1ccc(C(=O)CN2C(=O)c3ccccc3S2(=O)=O)cc1	11.6% [at 3 µM]
O=C(NCc1ccco1)c1cc(NS(=O)(=O)c2cccc([N+](=O)[O-])c2)ccc1O	40.6% [at 0.38 µM]
Cc1ccc(S(=O)(=O)N2[C@@H](CO)CO[C@H]2CC(=O)OCc2ccccc2)cc1	42.9% [at 12 µM]

SMILES	max activity
O=C(Nc1ccc(NC(=O)c2ccco2)nc1)c1ccco1	-22.6%
COCC#Cc1ccc2c(c1)O[C@H](CN(C)S(=O)(=O)c1cccc(F)c1)[C@@H](C)CN([C@H](C)CO)S2(=O)=O	14.5% [at 0.195 µM]
CN(C)S(=O)(=O)c1cccc(NC(=O)COc2ccccc2C(=O)Nc2ccccc2)c1	-34.1%
O=C(Nc1ccc(N2CCN(C(=O)c3ccc(Cl)cc3)CC2)cc1)c1cc2ccccc2o1	21.1% [at 0.05 µM]
Cc1ccc(NC(=O)c2sc3ccccc3c2Cl)nc1	24.8% [at 12 µM]
Cn1cnc(S(=O)(=O)N2C[C@@H](O)COC[C@H]3O[C@H](CC(=O)NC4CCCC4)CC[C@@H]32)c1	13.5% [at 0.38 µM]
O=C(C[C@H]1C=C[C@@H](NC(=O)C2CCC2)[C@H](CO)O1)NCCCN1CCOCC1	-15.9% [at 1.6 µM]
CC(C)(C)c1ccc(Cn2c(=O)cnc3ccccc32)cc1	-26.8% [at 12 µM]
O=C(CN1C(=O)c2ccccc2S1(=O)=O)Nc1ncc(Cl)cc1Cl	-12.9% [at 1.6 µM]
CO[C@@H]1CN(C)C(=O)c2ccc(NC(=O)C3CC3)cc2OC[C@@H](C)NC[C@@H]1C	12% [at 3 µM]
CCCOc1ccc(F)cc1-c1cc(C(=O)Nc2cc(OC)c(OC)c(OC)c2)[nH]n1	9.95% [at 3 µM]
Cc1ccc(-n2[nH]c(=O)c(-c3ccccn3)c2C)cc1	41.3% [at 12 µM]
Cc1cc(C)c(C)c(S(=O)(=O)N2CCN(c3ncnc4ccccc34)CC2)c1C	62% [at 1.6 µM]
C[C@H](CO)N1C[C@H](C)[C@H](CN(C)Cc2ccc(C(F)(F)F)cc2)Oc2ccc(NC(=O)Nc3ccc(F)cc3)cc2C1=O	-29.9%
C[C@H]1CN([C@@H](C)CO)C(=O)c2cccc(NC(=O)NC3CCCCC3)c2O[C@@H]1CN(C)Cc1ccc(C(F)(F)F)cc1	27.3% [at 12 µM]
CCc1nnc2cccc(Cl)n12	-9.24% [at 1.6 µM]
Cc1cc(C)n2c(Nc3ccc4c(c3)OCCO4)c(-c3cc4ccccc4o3)nc2n1	52.8%
Cc1ccc(S(=O)(=O)N(C)C[C@H]2Oc3c(cccc3N(C)C)C(=O)N([C@@H](C)CO)C[C@@H]2C)cc1	10.6% [at 6 µM]
COc1ccc(C(=O)CN2C(=O)c3ccccc3S2(=O)=O)cc1	-13.3% [at 0.05 µM]
Cc1ccccc1-c1ccc([C@H]2[C@@H](CO)N3CCCCN(S(=O)(=O)c4ccc(F)cc4)C[C@@H]23)cc1	-101%
Cc1ccc(C(=O)Nc2ccc3c(c2)OCCO3)cc1	17.1% [at 0.05 µM]
C[C@H](CO)N1C[C@H](C)[C@@H](CN(C)CC2CCOCC2)Oc2ncc(Br)cc2C1=O	4.11%
COc1ccc(-c2noc(CCC(=O)N3CCN(c4ccc(Cl)cc4)CC3)n2)cc1	26.2% [at 12 µM]
